# From the supplement of paper PMC8728848
# The full list was thinned out, with the strongest signals kept by preference.
# Assays:
# Assay in all cases: glycan array binding signal (z-score within array); higher = stronger binding
# Conditions in all cases: glycan notation: IUPAC condensed, linker removed
# [1] = target: Fuc(a1-2)Gal(b1-3)GalNAc(a1-3)[Fuc(a1-2)]Gal(b1-4)Glc
# In short: (§1)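 Negative Z-scores can be read as non-binding. The Z-score is calculated within each array and then averaged across arrays of one protein sequence at different concentrations or buffers and across linkers. Arrays, 3228 in all, were curated from the Consortium for Functional Glycomics database and kept only where the protein sequence was available.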
# [2] = target: Fuc(a1-2)Gal(b1-3)GalNAc(a1-3)[Fuc(a1-2)]Gal(b1-4)GlcNAc
# In short: as §1
# [3] = target: Fuc(a1-2)Gal(b1-3)GlcNAc(b1-2)Man(a1-3)[Fuc(a1-2)Gal(b1-3)GlcNAc(b1-2)Man(a1-6)]Man(b1-4)GlcNAc(b1-4)GlcNAc
# In short: as §1
# [4] = target: Fuc(a1-2)Gal(b1-4)Glc6S
# In short: as §1
# [5] = target: Fuc(a1-2)Gal(b1-4)GlcNAc(b1-3)Gal(b1-4)GlcNAc(b1-3)Gal(b1-4)GlcNAc
# In short: as §1
# [6] = target: Fuc(a1-2)Gal(b1-4)[Fuc(a1-3)]GlcNAc
# In short: as §1
# [7] = target: Fuc(a1-2)[Gal(a1-3)]Gal(b1-4)GlcNAc
# In short: as §1
# [8] = target: Fuc(a1-2)[Gal(a1-3)]Gal(b1-4)[Fuc(a1-3)]GlcNAc
# In short: as §1
# [9] = target: Fuc(a1-2)[GalNAc(b1-3)]Gal
# In short: as §1
# [10] = target: Fuc(b1-3)GlcNAc
# In short: as §1
# [11] = target: Gal(a1-3)Gal(b1-4)[Fuc(a1-3)]GlcNAc
# In short: as §1
# [12] = target: Gal(a1-4)Gal(b1-3)GlcNAc(b1-2)Man(a1-3)[Gal(a1-4)Gal(b1-3)GlcNAc(b1-2)Man(a1-6)]Man(b1-4)GlcNAc(b1-4)GlcNAc
# In short: as §1
# [13] = target: Gal(a1-4)GlcNAc
# In short: as §1
# [14] = target: Gal(b1-3)GalNAc(b1-3)Gal(a1-4)Gal(b1-4)Glc
# In short: as §1
# [15] = target: Gal(b1-3)GlcNAc(b1-3)Gal(b1-4)Glc
# In short: as §1
# [16] = target: Gal(b1-3)GlcNAc(b1-3)Gal(b1-4)GlcNAc(b1-6)[Gal(b1-3)GlcNAc(b1-3)]Gal(b1-4)Glc
# In short: as §1
# [17] = target: Gal(b1-3)GlcNAc(b1-3)GalNAc
# In short: as §1
# [18] = target: Gal(b1-3)[Fuc(a1-4)]GlcNAc(b1-2)Man(a1-3)[Gal(b1-3)[Fuc(a1-4)]GlcNAc(b1-2)Man(a1-6)]Man(b1-4)GlcNAc(b1-4)GlcNAc
# In short: as §1
# [19] = target: Gal(b1-4)GlcNAc(b1-3)Gal(b1-4)[Fuc(a1-3)]GlcNAc(b1-3)Gal(b1-4)[Fuc(a1-3)]GlcNAc
# In short: as §1
# [20] = target: Gal(b1-4)GlcNAc(b1-3)[GlcNAc(b1-6)]Gal(b1-4)GlcNAc
# In short: as §1
# [21] = target: Gal3S(b1-3)[Fuc(a1-4)]GlcNAc
# In short: as §1
# [22] = target: Gal3S(b1-4)Glc
# In short: as §1
# [23] = target: Gal3S(b1-4)[Fuc(a1-3)]Glc
# In short: as §1
# [24] = target: GlcA(b1-3)Gal
# In short: as §1
# [25] = target: GlcNAc(a1-4)Gal(b1-4)GlcNAc(b1-3)Gal(b1-4)GlcNAc
# In short: as §1
# [26] = target: GlcNAc(a1-4)Gal(b1-4)GlcNAc(b1-3)Gal(b1-4)[Fuc(a1-3)]GlcNAc(b1-3)Gal(b1-4)[Fuc(a1-3)]GlcNAc
# In short: as §1
# [27] = target: GlcNAc(b1-3)Gal(b1-4)Glc
# In short: as §1
# [28] = target: GlcNAc(b1-3)Gal(b1-4)GlcNAc
# In short: as §1
# [29] = target: GlcNAc(b1-3)Gal(b1-4)GlcNAc(b1-3)Gal(b1-4)GlcNAc
# In short: as §1
# [30] = target: GlcNAc(b1-4)GlcNAc(b1-4)GlcNAc
# In short: as §1
# [31] = target: GlcNAc(b1-4)GlcNAc(b1-4)GlcNAc(b1-4)GlcNAc(b1-4)GlcNAc
# In short: as §1
# [32] = target: GlcNAc(b1-4)GlcNAc(b1-4)GlcNAc(b1-4)GlcNAc(b1-4)GlcNAc(b1-4)GlcNAc
# In short: as §1
# [33] = target: GlcNAc(b1-4)[GlcNAc(b1-6)]GalNAc
# In short: as §1
# [34] = target: Man(a1-3)[Man(a1-6)]Man(b1-4)GlcNAc(b1-4)GlcNAc
# In short: as §1
# [35] = target: Neu5Ac(a2-3)Gal(b1-3)GalNAc
# In short: as §1
# [36] = target: Neu5Ac(a2-3)Gal(b1-4)[Fuc(a1-3)]GlcNAc
# In short: as §1
# [37] = target: Neu5Ac(a2-3)Gal(b1-4)[Fuc(a1-3)]GlcNAc(b1-3)GalNAc
# In short: as §1
# [38] = target: Neu5Ac(a2-3)Gal6S(b1-4)[Fuc(a1-3)]GlcNAc
# In short: as §1
# [39] = target: Neu5Ac(a2-3)GalNAc(b1-4)GlcNAc
# In short: as §1
# [40] = target: Neu5Ac(a2-6)Gal(b1-4)Glc
# In short: as §1
# [41] = target: Neu5Ac(a2-6)GalNAc(b1-4)GlcNAc
# In short: as §1
binder,measurement,setting,value
"Ecp6 (Cladosporium fulvum), B3VBK9 (protein) MQSMILFAAALMGAAVNGFVLPRTDDPDCETKATDCGSTSNIKYTVVKGDTLTSIAKKFKSGICNIVSVNKLANPNLIELGATLIIPENCSNPDNKSCVSTPAEPTETCVPGLPGSYTIVSGDTLTNISQDFNITLDSLIAANTQIENPDAIDVGQIITVPVCPSSQCEAVGTYNIVAGDLFVDLAATYHTTIGQIKALNNNVNPSKLKVGQQIILPQDCKNVTTAVA",glycan array binding signal (z-score),[1],-0.099
same,glycan array binding signal (z-score),[2],-0.099
same,glycan array binding signal (z-score),[3],-0.096
same,glycan array binding signal (z-score),[4],-0.062
same,glycan array binding signal (z-score),[5],-0.082
same,glycan array binding signal (z-score),[6],-0.078
same,glycan array binding signal (z-score),[7],-0.078
same,glycan array binding signal (z-score),[8],-0.021
same,glycan array binding signal (z-score),[9],-0.077
same,glycan array binding signal (z-score),[10],-0.083
same,glycan array binding signal (z-score),[11],-0.102
same,glycan array binding signal (z-score),[12],-0.099
same,glycan array binding signal (z-score),[13],-0.102
same,glycan array binding signal (z-score),[14],-0.064
same,glycan array binding signal (z-score),[15],-0.076
same,glycan array binding signal (z-score),[16],-0.107
same,glycan array binding signal (z-score),[17],-0.089
same,glycan array binding signal (z-score),[18],-0.039
same,glycan array binding signal (z-score),[19],-0.036
same,glycan array binding signal (z-score),[20],-0.096
same,glycan array binding signal (z-score),[21],-0.074
same,glycan array binding signal (z-score),[22],-0.098
same,glycan array binding signal (z-score),[23],-0.084
same,glycan array binding signal (z-score),[24],-0.089
same,glycan array binding signal (z-score),[25],-0.091
same,glycan array binding signal (z-score),[26],-0.002
same,glycan array binding signal (z-score),[27],-0.094
same,glycan array binding signal (z-score),[28],-0.1
same,glycan array binding signal (z-score),[29],-0.075
same,glycan array binding signal (z-score),[30],10.3
same,glycan array binding signal (z-score),[31],13
same,glycan array binding signal (z-score),[32],10.7
same,glycan array binding signal (z-score),[33],-0.103
same,glycan array binding signal (z-score),[34],-0.085
same,glycan array binding signal (z-score),[35],-0.099
same,glycan array binding signal (z-score),[36],-0.099
same,glycan array binding signal (z-score),[37],-0.004
same,glycan array binding signal (z-score),[38],-0.073
same,glycan array binding signal (z-score),[39],-0.052
same,glycan array binding signal (z-score),[40],-0.096
same,glycan array binding signal (z-score),[41],-0.063
